GSIS activator: GLuc luminescence reporter in INS-1E cells, primary screen for activators of glucose-dependent secretion of insulin; INS-1E GLuc reporter insulin secretion, 2-3 h; 0.61% of 370,000 active; activation, % at 16.6 µM;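 active means lowest replicate activation of at least 40%, so every replicate reaches that level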;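 further: 0% = median of neutral control wells and 100% = median of IBMX positive control wells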
PAX8 inh HTS: PAX8 transcriptional activity inhibition. RMG-I TPO-luciferase reporter, SteadyGlo, 24 h. inhibition, % at 12.6 µM. 1.2% of 360,000 active. AID 652154;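 active means mean replicate inhibition at least 60% with every replicate also reaching 60%; inconclusive means only one of the two criteria is met; inactive means mean below 60% and not all replicates reaching 60%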;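 further: luciferase light reporting Pax8 driven TPO promoter activity; plate controls were median of neutral control wells for no effect and mitoxantrone controls for full effect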
CFTR F508del cor: correctors of CFTR F508del function in bronchial epithelial cells; CFBE cells, YFP halide quenching; stimulated with forskolin plus potentiator P3; % fluorescence drop versus neutral controls; activity (quench increase), % at 7.58 µM; 0.36% of 350,000 active; AID 720511;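 active means mean added fluorescence quench of at least 8% versus neutral control, with both replicates also reaching 8%; inconclusive means only one of the mean or replicate conditions met; inactive means mean below 8% and not both replicates reaching 8%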;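 further: cells transiently co-express mutant CFTR-F508del with the halide-sensitive YFP; corrector assay measuring rescue of mutant channel to the surface after 24 h compound exposure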
PGC1a acetyl inh: lowers PGC1a acetylation signal in U2OS cells. AlphaScreen anti-acetyl-lysine; with virally co-expressed GCN5 acetyltransferase. inhibition, % at 15.6 µM. 0.17% of 350,000 active. AID 651687;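 active means every replicate shows inhibition of at least 40%; inconclusive means mean inhibition at least 40% but some replicate below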;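 further: 0% = neutral control wells and 100% = positive control wells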
HIV Env fusion: HIV envelope-mediated fusion inhibition. HeLa-JRFL Env/CEM21 cell fusion, luciferase. inhibition, % at 12.3 µM. 1.1% of 360,000 active. AID 651610;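 active means mean replicate inhibition score of at least 50 and every replicate individually at or above 50; inconclusive means only one of the two criteria met; inactive means mean below 50 and not all replicates reaching 50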;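 further: 0% = plate neutral controls and 100% = maraviroc near 300 nM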
EWS-Fli inh: EWS/Fli transcriptional activity inhibition. A673 NR0B1-luciferase reporter, viability-normalised. inhibition, % at 12.6 µM. 0.67% of 350,000 active. AID 651661;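 active means mean inhibition of at least 50% after viability correction, with every replicate also passing that limit; inconclusive means mean reaches 50% but only one of two replicates passes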;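 further: firefly luciferase signal divided by Alamar Blue viability fluorescence both relative to DMSO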
Numbers without * were called inactive; ? = inconclusive; . = not tested or not shown; [ ] = another dose, or the depositor's remark. Compounds with a hit are over-represented: about 2.7% of the library has one in this group of screens.

SMILES	GSIS activator	PAX8 inh HTS	CFTR F508del cor	PGC1a acetyl inh	HIV Env fusion	EWS-Fli inh
C[C@H]1CN([C@@H](C)CO)C(=O)c2cc(NC(=O)C3CC3)ccc2O[C@@H]1CN(C)Cc1ccc(Cl)c(Cl)c1	6.5	.	1.6	-1.7	.	-4.6
O=C(CN1CCN(c2nc(-c3ccc(Cl)cc3)cs2)CC1)NCc1ccco1	-27.0	.	.	-0.7	60.3*	.
CO[C@@H]1CN(C)C(=O)c2cc(NS(C)(=O)=O)ccc2OC[C@@H](C)N(S(C)(=O)=O)C[C@@H]1C	7.6	.	-1.5	11.1	.	-4.7
CCCCCCN(C(=O)CCCCCN1C(=O)NC(c2ccc(-c3ccccc3)cc2)C(C(=O)OCc2ccccc2)=C1C)C(C(=O)NCCCC)c1ccccc1 (stereo not given)	2.0	32.1	1.3	.	-20.6	0.6
CCCCNc1c([N+](=O)[O-])ncn1C	-3.9	-7.2	0.5	14.1	-8.2	-7.2
CC1=NNC(=O)/C1=C\c1cn(-c2ccccc2)nc1-c1cccs1	4.2	3.7	-4.0	.	-270.5	77.4*
C#CCn1ccc(O)c(Cc2c(F)cccc2Cl)c1=O	18.0	-20.3	2.5	-8.3	0.0	7.1
CN1C/C(=C/c2ccncc2)C(=O)/C(=C/c2ccncc2)C1	9.8	-18.4	-1.1	-5.5	-22.1	56.2*
Cc1nn(C2CCS(=O)(=O)C2)c2nc(C3CC3)cc(C(=O)Nc3cccc(C#N)c3)c12 (stereo not given)	15.0	74.7*	8.7*	-4.5	17.9	11.4
COC(=O)C[C@H]1C[C@H]2c3cc(NC(=O)Nc4ccc(OC)cc4)ccc3O[C@H]2[C@@H](CO)O1	12.7	.	.	.	.	.
COc1ccc(Nc2nc(NCc3cccs3)nc3ccsc23)cc1OC	48.0*	20.1	1.4	.	2.6	20.2
O=C(O)c1ccccc1-c1nc(-c2ccccc2)c(-c2ccccc2)[nH]1	0.9	23.7	13.2*	.	10.9	11.1
C[C@@H]1CC=C[C@@H]2[C@H]1C(=O)N(Cc1ccccc1)[C@H]2c1ccccc1Br	18.7	-20.3	0.2	-4.7	3.2	18.2
CON(C)c1nc(OCCNC(=O)OCc2ccc(Cl)cc2C)nc(N(C)C)n1	.	12.0	.	-9.3	150.3*	.
CCS(=O)(=O)c1nc(S(=O)(=O)c2ccc(C)cc2)c(N2CCC(O)CC2)s1	41.2*	12.2	0.2	-6.4	6.6	16.1
C[C@H]1CN([C@@H](C)CO)C(=O)Cc2cc(N(C)C)ccc2O[C@@H]1CN(C)CC1CC1	1.3	1.2	-0.8	2.2	7.1[16.7 µM]	-4.6
CCCC#Cc1ccc2c(c1)[C@@H]1[C@@H](CCN1S(=O)(=O)c1ccccc1C)[C@@H](CO)N2	2.9	.	4.1	.	.	.
CCC(=O)Nc1cc(C(C)(C)C)ccc1C(C)=O	66.6*	-15.1	.	.	-0.5	.
CCOC(=O)C1CCCN(C(=O)CSc2ccc(Br)cc2)C1 (stereo not given)	.	.	.	78.1*	.	.
COc1cc2c(c(OCC(=O)NC(C)C)c1)C(=O)O[C@@H](C)CCCC(=O)CCCCC2	-4.0	12.1	-0.9	12.3	87.5*	4.1
CC(C)[C@H]1COCn2nncc2CC[C@@H](Cc2ccccc2)C(=O)N1	-1.8	-3.1	.	.	-28.2[16.7 µM]	2.3
Cc1ccccc1S(=O)(=O)N1C[C@@H](O)COC[C@@H]2O[C@@H](CC(=O)NCc3ccccc3Cl)CC[C@H]21	-1.8	10.0	0.4	-2.8	-35.1[16.7 µM]	10.0
COc1ccc(NC(=O)Cc2c(SC)c3ccccc3n2Cc2ccccc2)cc1	97.0*	16.7	.	.	-6.7	.
COc1ccc([C@H]2C[C@H](O)[C@@H](n3cc(-c4ccc(F)cc4)nn3)CN2Cc2cccs2)cc1	5.4	?	8.1*	6.7	8.2	56.4*
Cc1ccc(S(=O)(=O)Nc2ccc3c(c2)C(=O)N([C@@H](C)CO)C[C@H](C)[C@@H](CN(C)S(=O)(=O)c2ccc(C)cc2)OCCCC[C@H](C)O3)cc1	7.5	61.1*	3.2	14.7	-45.6[16.7 µM]	15.5
SMILES	GSIS activator	PAX8 inh HTS	CFTR F508del cor	PGC1a acetyl inh	HIV Env fusion	EWS-Fli inh
C[C@@H]1CN([C@H](C)CO)C(=O)CCCn2nncc2CO[C@@H]1CN(C)Cc1ccccc1C(=O)O	4.7	3.8	2.1	-4.5	.	3.6
Cc1ccc(S(=O)(=O)Nc2nc(C)cc(NN)n2)cc1	46.4*	8.5	-0.4	13.8	-28.3	5.5
O=C(CN1C(=O)C2C3CC(C(Br)C3Br)C2C1=O)OCC(=O)c1cccc([N+](=O)[O-])c1 (stereo not given)	0.9	-21.0	-2.0	75.8*	-1.9	0.9
CCNc1nc(NCC)n2c(SCC(=O)NC34CC5CC(CC(C5)C3)C4)nnc2n1	-7.8	2.7	.	.	.	.
CCCNC(=O)N1[C@@H](C#N)[C@H](c2ccc(-c3cccnc3)cc2)[C@@H]1CO	-9.1	-3.0	-1.8	3.2	13.4[16.7 µM]	6.0
Cc1ccc(S(=O)(=O)N(C)C[C@H]2Oc3ccc(NC(=O)CCC(F)(F)F)cc3C(=O)N([C@H](C)CO)C[C@@H]2C)cc1	-7.1	-6.6	2.9	48.4*	7.3[16.7 µM]	0.4
O=C(NCCc1ccccc1)c1ccc2c(c1)OCCCO2	8.4	109.7*	1.0	-8.7	50.3	89.0*
COc1ccc(C=C2CS(=O)(=O)CC(=Cc3ccc(OC)cc3)C2=O)cc1	-26.8	76.9*	-0.1	.	-48.6	60.1*
C=CC[C@]1(C(=O)OC)COC(c2ccc(OCCCO)cc2)=N1	.	-64.3	2.2	8.0	-16.1[16.7 µM]	-13.7
COc1ccc(NC(=O)N(C)C[C@@H]2Oc3ccc(NS(=O)(=O)c4ccccc4)cc3C(=O)N([C@@H](C)CO)C[C@@H]2C)cc1	0.2	.	1.8	-2.2	-18.7[16.7 µM]	-6.4
O=C1O[C@@H](c2ccccc2)[C@@H](c2ccccc2)N2[C@@H](c3ccccc3OCCO)[C@]3(C(=O)Nc4ccc(C#CCCO)cc43)[C@@H](C(=O)O)[C@H]12	.	-5.2	-0.9	.	-49.3[16.7 µM]	2.3
O=C(c1ccccc1O)N1N=C(C(F)(F)F)CC1(O)c1ccc([N+](=O)[O-])cc1 (stereo not given)	-21.4	6.1	-6.7	9.4	58.7*	4.7
Cc1cc2c([nH]c3ccccc32)c(C)n1	-4.0	-8.3	1.0	-9.4	-41.7	4.5
COc1ccccc1S(=O)(=O)N[C@H]1CC[C@@H](CCNC(=O)C2CCCCC2)O[C@H]1CO	0.6	-5.7	0.2	0.4	-17.9[16.7 µM]	-2.4
COc1ccc(-n2cc(-c3ccc(OC(F)F)cc3)[n+]3c2CCCCC3)cc1	-15.2	86.3*	-2.9	.	22.6	5.3
O=C(C[C@H]1C=C[C@@H](NC(=O)C2CC2)[C@@H](CO)O1)NCc1ccccc1Cl	-7.4	0.9	-1.8	-12.8	15.3[16.7 µM]	-0.4
Cc1ccc(S(=O)(=O)N2C[C@H]3[C@H]4C(=O)N(C5CCCCC5)C(=O)[C@H]4CC(=O)[C@H]3[C@@H]2c2ccccc2F)cc1	-6.9	20.3	2.9	9.2	64.5*	-7.2

Screening results deposited in PubChem BioAssay by Broad Institute.
